Test [1] concerns the target Glycogen synthase kinase-3 beta (Homo sapiens) (UniProt P49841). The test is described as follows: NVS_ENZ_hGSK3b: NovaScreen (NVS) Enzymatic Assay for human Glycogen Synthase Kinase-3 beta (GSK3b) (AID 2283165). Summed up: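 Recombinant enzyme with specific fluorescent substrate, 1 h, product separated by electrophoretic mobility shift. Primary duplicate screen at 25 uM; actives (e.g. 30% inhibition) followed in singleton concentration-response to 50 uM. Signal loss fitted versus DMSO.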

The target of test [2] is human Matrix Metalloproteinase-3 (MMP3), MMP3 (gene 4314) (UniProt P08254). The test is described as follows: NVS_ENZ_hMMP3: NovaScreen (NVS) Enzymatic Assay for human Matrix Metalloproteinase-3 (MMP3) (AID 2283185). In a few lines: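 Fluorescent substrate turnover by recombinant MMP3 read after 1 h, signal loss scored against DMSO. Compounds first run in duplicate at 25 uM single dose, then actives confirmed by concentration series.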
Chain of human Matrix Metalloproteinase-3 (MMP3), MMP3 (gene 4314) (P08254 whole entry, looked up): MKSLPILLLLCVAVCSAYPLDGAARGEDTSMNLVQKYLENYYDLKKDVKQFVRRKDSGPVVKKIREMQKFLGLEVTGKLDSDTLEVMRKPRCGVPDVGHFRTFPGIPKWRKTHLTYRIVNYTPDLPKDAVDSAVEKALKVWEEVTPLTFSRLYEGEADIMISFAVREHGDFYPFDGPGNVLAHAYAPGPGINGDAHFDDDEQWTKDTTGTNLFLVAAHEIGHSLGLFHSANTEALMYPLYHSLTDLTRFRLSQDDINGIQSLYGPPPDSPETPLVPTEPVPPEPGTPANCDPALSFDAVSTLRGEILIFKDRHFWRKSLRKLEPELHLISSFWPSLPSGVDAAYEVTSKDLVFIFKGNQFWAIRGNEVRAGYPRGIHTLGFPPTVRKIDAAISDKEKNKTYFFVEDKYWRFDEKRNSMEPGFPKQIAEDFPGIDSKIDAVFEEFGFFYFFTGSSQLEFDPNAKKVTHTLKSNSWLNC

Test [3] addresses human FYN Proto-Oncogene, Src family Tyrosine Kinase (Fyn), FYN (gene 2534) (UniProt P06241). The test is described as follows: NVS_ENZ_hFyn: NovaScreen (NVS) Enzymatic Assay for human FYN Proto-Oncogene, Src family Tyrosine Kinase (Fyn) (AID 2283161). Summed up: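 Cell-free kinase activity read by fluorescence after mobility-shift separation of substrate and product, 1 h post-dose. Initial single concentration 25 uM in duplicate, then concentration-response follow-up; DMSO baseline.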

In test [4] the target is human IkappaB Kinase alpha (IKKa), CHUK (gene 1147) (UniProt O15111). The test is described as follows: NVS_ENZ_hIKKa: NovaScreen (NVS) Enzymatic Assay for human IkappaB Kinase alpha (IKKa) (AID 2283167). Summed up: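 Compounds first run in duplicate at 25 uM, those meeting threshold (e.g. 30% inhibition) retested to maximum 50 uM. Enzyme activity of recombinant IKKa measured by fluorescence with electrophoretic mobility shift separation, 1 hour post-dosing, DMSO baseline.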
Chain of human IkappaB Kinase alpha (IKKa), CHUK (gene 1147) (O15111 whole entry, looked up): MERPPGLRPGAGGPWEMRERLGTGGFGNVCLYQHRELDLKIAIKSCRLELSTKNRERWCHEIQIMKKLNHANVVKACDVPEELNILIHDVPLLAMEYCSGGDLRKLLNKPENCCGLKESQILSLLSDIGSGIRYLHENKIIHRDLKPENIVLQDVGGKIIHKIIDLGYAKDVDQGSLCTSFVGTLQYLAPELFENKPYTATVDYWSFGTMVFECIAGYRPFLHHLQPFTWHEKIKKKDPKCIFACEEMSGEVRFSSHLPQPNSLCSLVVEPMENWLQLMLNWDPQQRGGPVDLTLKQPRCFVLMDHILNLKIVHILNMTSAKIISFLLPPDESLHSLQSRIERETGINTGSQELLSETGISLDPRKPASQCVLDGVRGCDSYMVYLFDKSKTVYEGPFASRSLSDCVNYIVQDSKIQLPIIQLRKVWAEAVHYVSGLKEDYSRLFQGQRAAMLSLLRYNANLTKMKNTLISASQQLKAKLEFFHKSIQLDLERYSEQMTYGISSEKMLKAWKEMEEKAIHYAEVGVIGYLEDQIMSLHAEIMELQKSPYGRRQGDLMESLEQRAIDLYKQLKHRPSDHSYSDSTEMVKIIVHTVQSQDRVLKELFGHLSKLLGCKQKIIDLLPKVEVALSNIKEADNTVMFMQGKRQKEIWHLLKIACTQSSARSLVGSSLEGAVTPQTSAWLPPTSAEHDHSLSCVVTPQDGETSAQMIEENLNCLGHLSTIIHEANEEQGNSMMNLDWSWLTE

The target in test [5] is Mitogen-activated protein kinase 3 (Homo sapiens) (UniProt P27361). The test is described as follows: NVS_ENZ_hMAPK3: NovaScreen (NVS) Enzymatic Assay for human Mitogen-Activated Protein Kinase 3 (MAPK 3) (AID 2283177). Summed up:
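Chemicals were first tested in duplicate at 25 uM, with hits re-run as concentration series (max 50 uM). Recombinant enzyme activity, measured 1 h post-dose in a cell-free format, was read by fluorescence/mobility shift relative to DMSO.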

Test [6] has as its target human MAP Kinase-Activated Protein Kinase 2 (MAPKAPK2), MAPKAPK2 (gene 9261) (UniProt P49137). The test is described as follows: NVS_ENZ_hMAPKAPK2: NovaScreen (NVS) Enzymatic Assay for human MAP Kinase-Activated Protein Kinase 2 (MAPKAPK2) (AID 2283178). Summed up:
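Chemicals screened in duplicate at 25 uM, then to 50 uM top concentration in concentration-response, against recombinant human MAPKAPK2; substrate conversion read 1 hr post-dosing by fluorescence after electrophoretic mobility-shift separation, loss-of-signal relative to DMSO.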

For test [7], the target named is human MET Proto-Oncogene, Receptor Tyrosine Kinase (MET), MET (gene 4233) (UniProt P08581). The test is described as follows: NVS_ENZ_hMet: NovaScreen (NVS) Enzymatic Assay for human MET Proto-Oncogene, Receptor Tyrosine Kinase (MET) (AID 2283180). In a few lines: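 Hits from a 25 uM duplicate screen were retested in concentration series up to 50 uM. Enzyme activity was measured by fluorescence after electrophoretic separation of product from substrate, 1 h after compound addition, relative to DMSO.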

In test [8] the target is Collagenase 3 (Homo sapiens) (UniProt P45452). The test is described as follows: NVS_ENZ_hMMP13: NovaScreen (NVS) Enzymatic Assay for human Matrix Metalloproteinase-13 (MMP13) (AID 2283182). In a few lines:
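Recombinant MMP13 cleaving fluorescent substrate, cell-free, measured 1 h after dosing. Primary duplicate screen at 25 uM; actives tested in concentration-response up to 50 uM; loss of signal relative to DMSO.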

Test [9] deals with human Matrix Metalloproteinase-7 (MMP7), MMP7 (gene 4316) (UniProt P09237). The test is described as follows: NVS_ENZ_hMMP7: NovaScreen (NVS) Enzymatic Assay for human Matrix Metalloproteinase-7 (MMP7) (AID 2283183). In a few lines:
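Compounds first tested at 25 uM in duplicate, then at up to 50 uM in concentration series if active. Protease activity measured by fluorescence intensity 1 h after dosing, with fitting relative to DMSO.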

Test [10] addresses human Matrix Metalloproteinase-9 (MMP9), MMP9 (gene 4318) (UniProt P14780). The test is described as follows: NVS_ENZ_hMMP9: NovaScreen (NVS) Enzymatic Assay for human Matrix Metalloproteinase-9 (MMP9) (AID 2283190).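 Further: cell-free recombinant MMP9 protease activity read by fluorescent substrate signal; active means inhibition seen as loss of fluorescence signal versus DMSO.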 Summed up:
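Extracted enzyme, fluorescent substrate, 1 h post-dose read. Single conc 25 uM in duplicate, then concentration series for actives. Activity = signal loss relative to DMSO negative control.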

Test [11] addresses Protein deacetylase HDAC6 (Homo sapiens) (UniProt Q9UBN7). Kind of test: NVS_ENZ_hHDAC6: NovaScreen (NVS) Enzymatic Assay for human Histone Deacetylase 6 (HDAC6) (AID 2283164). Summed up: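 Concentration-response runs up to 50 uM followed a duplicate 25 uM single-point screen. Deacetylase activity of recombinant human HDAC6 read by fluorescence after 1 h, with mobility-shift separation of substrate and product; DMSO as baseline.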

Test [12] deals with human NIMA (Never In Mitosis Gene A)-Related Kinase 2 (NEK2), NEK2 (gene 4751) (UniProt P51955). Kind of test: NVS_ENZ_hNEK2: NovaScreen (NVS) Enzymatic Assay for human NIMA (Never In Mitosis Gene A)-Related Kinase 2 (NEK2) (AID 2283188). In a few lines: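 Compounds were first screened in duplicate at 25 uM, with actives followed up in concentration series. Recombinant NEK2 activity, cell-free, was read 1 h after dosing by fluorescence intensity after mobility-shift separation. Signal loss was scored against DMSO.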

Test [13] addresses human Phosphodiesterase 4A1 (PDE4A1), PDE4A (gene 5141) (UniProt P27815). Kind of test: NVS_ENZ_hPDE4A1: NovaScreen (NVS) Enzymatic Assay for human Phosphodiesterase 4A1 (PDE4A1) (AID 2283191). Summed up: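 Fluorescent substrate turnover by recombinant PDE4A1 read after 1 h by mobility-shift separation. Primary duplicate screen at 25 uM; hits retested in concentration series with a 50 uM maximum, relative to DMSO.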

Test [14] addresses human Janus Kinase 2 (Jak2), JAK2 (gene 3717) (UniProt O60674). The test is described as follows: NVS_ENZ_hJak2: NovaScreen (NVS) Enzymatic Assay for human Janus Kinase 2 (Jak2) (AID 2283169). Summed up:
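Single-point duplicate screen at 25 uM, with hits run in concentration series to a 50 uM top dose. Substrate-product separation by mobility shift with fluorescence detection, 1 h post-dosing; DMSO baseline.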

Test [15] has as its target human Mitogen-Activated Protein Kinase 1 (MAPK 1), MAPK1 (gene 5594) (UniProt P28482). Kind of test: NVS_ENZ_hMAPK1: NovaScreen (NVS) Enzymatic Assay for human Mitogen-Activated Protein Kinase 1 (MAPK 1) (AID 2283175). Summed up: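 Cell-free recombinant human MAPK1 enzymatic assay, fluorescence/electrophoretic mobility shift read at 1 h; loss of signal vs DMSO. Primary screen in duplicate at 25 uM; actives (e.g. ≥30% inhibition) run as concentration-response up to 50 uM.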

In test [16] the target is human Matrix Metalloproteinase-2 (MMP2), MMP2 (gene 4313) (UniProt P08253). The test is described as follows: NVS_ENZ_hMMP2: NovaScreen (NVS) Enzymatic Assay for human Matrix Metalloproteinase-2 (MMP2) (AID 2283184). Summed up: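 Compounds first screened in duplicate at a single 25 uM, with actives followed up in concentration series. Recombinant human MMP2 cleaves a fluorogenic substrate; fluorescence taken at 1 h, inhibition fitted relative to DMSO.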
Chain of human Matrix Metalloproteinase-2 (MMP2), MMP2 (gene 4313) (P08253 whole entry, looked up): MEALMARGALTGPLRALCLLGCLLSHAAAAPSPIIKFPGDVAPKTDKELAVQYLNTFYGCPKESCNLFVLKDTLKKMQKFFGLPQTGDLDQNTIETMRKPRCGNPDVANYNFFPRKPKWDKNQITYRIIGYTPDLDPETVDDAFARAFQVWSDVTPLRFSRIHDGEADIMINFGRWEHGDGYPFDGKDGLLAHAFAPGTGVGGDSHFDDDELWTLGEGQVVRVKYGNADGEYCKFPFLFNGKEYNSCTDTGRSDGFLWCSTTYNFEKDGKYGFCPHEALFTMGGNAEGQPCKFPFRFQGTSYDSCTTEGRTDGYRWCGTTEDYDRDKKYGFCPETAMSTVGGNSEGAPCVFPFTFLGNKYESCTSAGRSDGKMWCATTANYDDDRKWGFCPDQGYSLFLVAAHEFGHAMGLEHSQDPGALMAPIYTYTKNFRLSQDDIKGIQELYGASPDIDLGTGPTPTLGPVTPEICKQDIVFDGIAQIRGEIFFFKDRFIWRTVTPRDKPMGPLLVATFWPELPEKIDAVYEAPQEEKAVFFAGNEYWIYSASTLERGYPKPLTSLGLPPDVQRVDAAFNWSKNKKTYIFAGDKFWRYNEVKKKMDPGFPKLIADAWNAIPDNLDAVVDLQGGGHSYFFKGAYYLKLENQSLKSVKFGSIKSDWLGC

Test [17] addresses human Mitogen- and Stress-activated Protein Kinase-1 (Msk1), RPS6KA5 (gene 9252) (UniProt O75582). Kind of test: NVS_ENZ_hMsk1: NovaScreen (NVS) Enzymatic Assay for human Mitogen- and Stress-activated Protein Kinase-1 (Msk1) (AID 2283187). In a few lines:
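Chemicals first run in duplicate at 25 uM, with actives followed up in singleton concentration series to 50 uM maximum. Enzyme activity came from substrate/product mobility-shift separation with fluorescence detection after 1 h incubation of the recombinant protein.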

Test [18] deals with human Insulin Receptor (InsR), INSR (gene 3643) (UniProt P06213). Kind of test: NVS_ENZ_hInsR: NovaScreen (NVS) Enzymatic Assay for human Insulin Receptor (InsR) (AID 2283168). Summed up:
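Cell-free enzyme assay read 1 h post-dose by fluorescence after substrate/product mobility-shift separation. Duplicate 25 uM primary screen, then singleton concentration-response up to 50 uM for compounds passing threshold; loss of signal vs DMSO.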

The target in test [19] is Histone deacetylase 3 (Homo sapiens) (UniProt O15379). Kind of test: NVS_ENZ_hHDAC3: NovaScreen (NVS) Enzymatic Assay for human Histone Deacetylase 3 (HDAC3) (AID 2283163). In a few lines:
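Cell-free enzyme format: loss of fluorescent product after mobility-shift separation, 1 h incubation, recombinant human HDAC3. Single 25 uM duplicate screen first, then concentration series to a 50 uM top for hits; DMSO as baseline.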

Inconclusive results are not listed. Activity calls are given as the source filed them. How the source made its calls: active means hit-call score of the fitted dose curve at least 0.9, where 1 is the maximum; inconclusive means response in the unintended direction; inactive means score below 0.9.

Chain of human Phosphodiesterase 4A1 (PDE4A1), PDE4A (gene 5141) (P27815 whole entry, looked up): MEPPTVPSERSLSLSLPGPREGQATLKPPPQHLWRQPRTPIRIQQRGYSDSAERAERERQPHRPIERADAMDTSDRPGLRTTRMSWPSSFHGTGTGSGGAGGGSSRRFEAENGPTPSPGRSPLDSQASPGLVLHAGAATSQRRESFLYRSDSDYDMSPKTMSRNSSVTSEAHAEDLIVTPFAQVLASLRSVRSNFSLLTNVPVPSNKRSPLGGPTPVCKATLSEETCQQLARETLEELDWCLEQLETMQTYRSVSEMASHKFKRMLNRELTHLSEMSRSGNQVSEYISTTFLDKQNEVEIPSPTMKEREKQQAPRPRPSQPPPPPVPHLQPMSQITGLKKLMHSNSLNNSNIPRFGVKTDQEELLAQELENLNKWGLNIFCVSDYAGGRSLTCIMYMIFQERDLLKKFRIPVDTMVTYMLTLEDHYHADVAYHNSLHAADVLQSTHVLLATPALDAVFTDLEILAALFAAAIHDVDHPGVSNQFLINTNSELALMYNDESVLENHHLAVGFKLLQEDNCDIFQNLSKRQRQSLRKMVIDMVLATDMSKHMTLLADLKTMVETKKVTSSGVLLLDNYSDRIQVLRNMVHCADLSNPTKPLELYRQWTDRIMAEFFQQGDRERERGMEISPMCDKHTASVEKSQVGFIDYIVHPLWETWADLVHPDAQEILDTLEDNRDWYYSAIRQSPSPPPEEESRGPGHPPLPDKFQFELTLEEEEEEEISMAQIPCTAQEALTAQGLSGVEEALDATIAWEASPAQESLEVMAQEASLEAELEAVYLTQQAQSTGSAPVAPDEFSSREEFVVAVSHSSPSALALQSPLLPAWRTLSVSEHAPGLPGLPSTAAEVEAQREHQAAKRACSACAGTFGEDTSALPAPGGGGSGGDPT
Chain of human MAP Kinase-Activated Protein Kinase 2 (MAPKAPK2), MAPKAPK2 (gene 9261) (P49137 whole entry, looked up): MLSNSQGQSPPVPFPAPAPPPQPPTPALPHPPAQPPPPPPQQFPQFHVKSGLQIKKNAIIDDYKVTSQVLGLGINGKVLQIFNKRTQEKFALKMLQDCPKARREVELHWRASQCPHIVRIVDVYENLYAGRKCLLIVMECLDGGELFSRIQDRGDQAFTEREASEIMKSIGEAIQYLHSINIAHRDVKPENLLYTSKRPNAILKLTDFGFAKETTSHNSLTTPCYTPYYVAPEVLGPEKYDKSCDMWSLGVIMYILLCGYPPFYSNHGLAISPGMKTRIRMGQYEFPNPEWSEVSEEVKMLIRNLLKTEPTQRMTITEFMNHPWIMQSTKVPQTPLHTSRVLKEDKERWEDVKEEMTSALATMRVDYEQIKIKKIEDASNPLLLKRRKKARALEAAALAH
Chain of human Matrix Metalloproteinase-9 (MMP9), MMP9 (gene 4318) (P14780 whole entry, looked up): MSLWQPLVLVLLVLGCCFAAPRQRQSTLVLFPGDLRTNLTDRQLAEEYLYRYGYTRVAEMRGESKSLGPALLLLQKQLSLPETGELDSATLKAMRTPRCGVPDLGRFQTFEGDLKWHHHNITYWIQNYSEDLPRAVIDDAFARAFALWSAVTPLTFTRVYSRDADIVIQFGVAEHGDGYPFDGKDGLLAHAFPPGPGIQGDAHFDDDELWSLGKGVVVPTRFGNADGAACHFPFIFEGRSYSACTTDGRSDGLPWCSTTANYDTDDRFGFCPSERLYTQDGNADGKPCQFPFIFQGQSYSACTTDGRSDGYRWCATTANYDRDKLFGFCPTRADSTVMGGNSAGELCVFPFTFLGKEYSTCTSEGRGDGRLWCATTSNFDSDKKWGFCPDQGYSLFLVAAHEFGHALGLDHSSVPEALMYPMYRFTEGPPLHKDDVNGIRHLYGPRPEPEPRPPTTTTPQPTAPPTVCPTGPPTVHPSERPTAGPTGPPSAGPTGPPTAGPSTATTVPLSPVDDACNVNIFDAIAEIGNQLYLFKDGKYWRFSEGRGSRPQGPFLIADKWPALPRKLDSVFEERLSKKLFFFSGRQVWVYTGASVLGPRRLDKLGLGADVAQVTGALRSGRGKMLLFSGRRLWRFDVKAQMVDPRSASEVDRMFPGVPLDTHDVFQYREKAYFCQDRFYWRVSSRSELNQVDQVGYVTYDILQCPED
Chain of Glycogen synthase kinase-3 beta (Homo sapiens) (P49841 whole entry, looked up): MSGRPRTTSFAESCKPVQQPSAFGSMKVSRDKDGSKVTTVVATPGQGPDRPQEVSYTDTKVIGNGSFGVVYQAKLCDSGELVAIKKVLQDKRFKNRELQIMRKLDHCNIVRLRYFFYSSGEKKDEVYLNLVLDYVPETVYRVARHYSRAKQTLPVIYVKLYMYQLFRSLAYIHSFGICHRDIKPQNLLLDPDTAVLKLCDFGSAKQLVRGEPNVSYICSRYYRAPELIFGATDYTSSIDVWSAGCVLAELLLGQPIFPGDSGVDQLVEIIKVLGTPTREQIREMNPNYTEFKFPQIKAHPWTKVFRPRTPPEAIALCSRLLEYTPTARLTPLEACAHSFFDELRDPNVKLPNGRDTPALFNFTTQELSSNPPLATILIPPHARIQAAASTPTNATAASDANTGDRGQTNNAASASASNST
Chain of human Matrix Metalloproteinase-7 (MMP7), MMP7 (gene 4316) (P09237 whole entry, looked up): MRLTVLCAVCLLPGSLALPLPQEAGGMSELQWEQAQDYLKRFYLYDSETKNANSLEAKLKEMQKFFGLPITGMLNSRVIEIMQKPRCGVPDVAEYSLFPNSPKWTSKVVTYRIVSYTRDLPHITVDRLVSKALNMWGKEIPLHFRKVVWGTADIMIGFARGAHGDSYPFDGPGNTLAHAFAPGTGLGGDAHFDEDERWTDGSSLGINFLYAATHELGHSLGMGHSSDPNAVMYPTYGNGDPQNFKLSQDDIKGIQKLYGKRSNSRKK
Chain of Mitogen-activated protein kinase 3 (Homo sapiens) (P27361 whole entry, looked up): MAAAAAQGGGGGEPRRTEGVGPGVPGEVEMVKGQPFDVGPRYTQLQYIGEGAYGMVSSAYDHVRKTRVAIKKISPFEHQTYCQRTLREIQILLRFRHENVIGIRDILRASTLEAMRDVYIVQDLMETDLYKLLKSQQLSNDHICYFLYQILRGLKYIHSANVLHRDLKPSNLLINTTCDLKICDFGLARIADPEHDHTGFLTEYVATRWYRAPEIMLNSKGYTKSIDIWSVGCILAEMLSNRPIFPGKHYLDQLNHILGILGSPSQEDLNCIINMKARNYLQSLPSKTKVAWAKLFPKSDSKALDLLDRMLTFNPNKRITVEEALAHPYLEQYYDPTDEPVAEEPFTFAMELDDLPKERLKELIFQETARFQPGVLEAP

Regarding `CC1=NNC(=O)N(/N=C/c2cccnc2)C1`, in test [1], the AC50 (usually the midpoint of the concentration-response curve, whichever way the signal moves) is 32.8 µM (active). In addition, the molecule was called inactive in [2].

With `S=C1NCCN1`, the result in test [3], in test [4], in test [5], in test [6], in [7] and in [8] was inactive. The result in test [9], in test [2] and in [10] was inactive.

As to `N#CSCSC#N`, the concentration at half-maximal activity (AC50) in [11] was 3.68 µM (active). In addition, the result in [1], in test [6] and in test [9] was inactive.

Regarding `CNC(=O)ON=C(C)SC`, the molecule was classed as inactive in test [12].

As to `CNC(=O)Oc1cccc2c1OC(C)(C)O2`, in [9], the AC50 was 6.07 µM (active).

Consider `CCOP(=S)(OCC)Oc1ccc([N+](=O)[O-])cc1`, for which the call in [13] was inactive.

As for `COc1ccc(C(=CC(=O)N2CCOCC2)c2ccc(Cl)cc2)cc1OC`, the molecule was called inactive in test [5]. Moreover, the AC50 in test [13] is 0.0383 µM (active).

In the case of `CCC(=O)Nc1ccc(Cl)c(Cl)c1`, the AC50 in test [13] was 25 µM (active).

`CN(C)C(=O)Nc1cccc(C(F)(F)F)c1`: the molecule was classed as inactive in test [5].

Take `CC(C)N(C(=O)SCC(Cl)=C(Cl)Cl)C(C)C`: the call in [4] was inactive.

On to `Cc1cc(C2CC2)nc(Nc2ccccc2)n1`, for which the molecule was called inactive in test [14], in test [2] and in test [13].

Turning to `C=C(C)[C@H]1Cc2c(ccc3c2O[C@@H]2COc4cc(OC)c(OC)cc4[C@@H]2C3=O)O1`, the outcome in test [15] was inactive.

Turning to `Cc1ccn2nc(S(=O)(=O)Nc3c(F)cccc3F)nc2n1`, the result in test [5], in test [16] and in [10] was inactive.

As for `CCOC(=O)CC(SP(=O)(OC)OC)C(=O)OCC` (stereo not given), the outcome in test [16] and in [10] was inactive.

For `COP(=O)(OC)SCn1c(=O)oc2cc(Cl)cnc21`, the outcome in test [10] was inactive.

Regarding `CCOP(=S)(OCC)Oc1cc(C)nc(C(C)C)n1`, the call in [11], in test [9] and in test [13] was inactive.

Consider `C[Si](Cn1cncn1)(c1ccc(F)cc1)c1ccc(F)cc1`, for which the half-maximal activity concentration (AC50) in [13] was 7.33 µM (active).

As for `CCCOCC(=Nc1ccc(Cl)cc1C(F)(F)F)n1ccnc1`, the result in test [10] and in [13] was inactive.

`CSc1nc(NC(C)C)nc(NC(C)C)n1`: the AC50 in test [13] is 3.43 µM (active).

Take `Nc1c(Cl)cc([N+](=O)[O-])cc1Cl`: the molecule was called inactive in test [1], in [6], in test [2] and in test [17].

On to `CCNc1nc(Cl)nc(NC(C)(C)C#N)n1`, for which the call in test [1] and in test [18] was inactive. For the same molecule, the concentration at half-maximal activity (AC50) in test [13] was 0.39 µM (active).

For `COc1cccc(C(=O)NN(C(=O)c2cc(C)cc(C)c2)C(C)(C)C)c1C`, the call in test [4] was inactive.

Consider `O=c1ccc(=O)[nH][nH]1`, for which, in [19], the concentration at half-maximal activity (AC50) is 14.5 µM (active). Further, the molecule was classed as inactive in test [14].

The record behind these values is PubChem BioAssay (EPA / NIEHS).
